Laboratory results taken from PubChem BioAssay AID720565 (National Center for Advancing Translational Sciences (NCATS), 2013).
Records with an inconclusive call do not appear. Unmarked numbers belong to inactive results. The source made the active and inactive calls. The call rests on the fitted dose curve; in most records, active means well fitted activation curve with a large enough effect; inconclusive means small, poorly fitted or top-dose-only effect; inactive means no such curve, though single readings can be large or run the other way.

Test: qHTS for small molecules that induce genotoxicity in ELG1 expressing cells: Confirmatory Assay for Cherry-picked Compounds; further: nearly all actives have a fitted effect of over 35% in size; on activation: % of control where 0% means no effect
Settings: ELG1-luciferase reporter cells, luminescence, 16 h; series mostly up to 46.1 µM; activation: at the top concentration
From the text: Cancer cells divide rapidly compared to normal cells in the body. During cell division, cancer cells need to duplicate their genome by DNA replication. The failure of genome duplication leads to cancer cells' death. Therefore, inhibitors of DNA replication could specifically kill cancer cells. Based on this concept, many chemotherapeutic agents were developed and have been used to treat cancer patients. However, there are a limited number of agents available in the clinical setting, and some of those that do exist have low efficacy and severe side effects. Therefore, if we can find the compounds that effectively block DNA replication either by directly damaging DNA or by inhibiting other cellular mechanisms, the options for cancer treatment will be broadened. We developed a quantitative high-throughput ELG1-luciferase reporter gene assay. Since the level of human ELG1 protein is enhanced in response to genetic stresses, increases in luciferase activity can be used to identify compounds that cause genetic stress. The data herein is the result of the confirmation assay against the cherry picked compounds selected from the primary qHTS (AID 504466). Activation is the desired outcome for this assay. NIH Chemical Genomics Center [NCGC] NIH Molecular Libraries Probe Centers Network [MLPCN] MLPCN Grant: MH092164 Assay Provider: Kyungjae Myung, National Human Genome Research Institute, NIH
For genotoxicity screening, 2,000 cells/ well (5 uL volume) were dispensed into white, solid-bottom 1536-well plates using a solenoid-based dispenser. Following transfer of 23 nL compound or DMSO vehicle by a pin tool, the plates were incubated 16 hr at 37 C, 5% CO2. Five microliter of ONE-Glo reagent (Promega) was then added to each plate. The assay plates were incubated for 30 min at room temperature followed by quantification of the luciferase activity using the PerkinElmer ViewLux CCD-based plate reader.
Potency means the concentration at half of the fitted maximal effect.

SMILES | Potency | activation
C[C@@H]1C[C@@H]2[C@H]([C@H]3C=C(COC(=O)c4ccccc4)[C@@H](O)[C@]4(O)[C@@H](O)C(OC(=O)c5ccccc5)=C[C@@]14C3=O)C2(C)C | 0.5 µM (active) | –
CCCSc1ccc2nc(NC(=O)OC)[nH]c2c1 | 8.88 µM (active) | –
CCCCCCCCCCCCCC(=O)O[C@@H]1[C@@H](C)[C@@]2(O)[C@H](C=C(CO)C[C@]3(O)C(=O)C(C)=C[C@@H]23)[C@@H]2C(C)(C)C12OC(C)=O (some centres not stated) | 0.0089 µM (active) | –
C=C(C)[C@@]12OC3(c4ccccc4)O[C@@H]1[C@@H]1[C@@H]4O[C@]4(CO)[C@@H](O)[C@]4(O)C(=O)C(C)=C[C@H]4[C@@]1(O3)[C@H](C)[C@H]2OC(=O)/C=C/C=C/c1ccccc1 | 0.05 µM (active) | –
CCCC(=O)O[C@@H]1[C@@H](C)[C@@]2(O)[C@@H](C=C(CO)C[C@]3(O)C(=O)C(C)=C[C@@H]23)[C@@H]2C(C)(C)[C@]12OC(=O)CCC | 0.0996 µM (active) | –
CC(=O)OCC1=C[C@H]2[C@@H]3C(C)(C)[C@]3(OC(=O)Cc3ccccc3)C[C@@H](C)[C@]2(O)[C@@H]2C=C(C)C(=O)[C@@]2(O)C1 | 0.396 µM (active) | –
O=C(CCl)c1ccc(O)c(O)c1 | – | -1.84%
